Experimental data from PubChem BioAssay AID1159580 (chemical genetic matrix, 2015).
The campaign covered roughly 5,500 compounds. About 2,000 (36%) were called active. Inconclusive results (about 18%) are left out. Cut-off read from the data, not from the text of the source: active = normalized growth mostly below about 0.91 (no sharp cut-off); inconclusive = no clear call, values can overlap the other calls; inactive = mostly above about 0.92. Some of the results follow.

Test: chemical genetic growth profiling, strain panel (AID 1159580);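 note: tested at 20 µM; growth read once vehicle control cultures reached saturation at 30 °C; 1 = growth at the plate median or of vehicle wells; lower values mean less growth of the strain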
Settings: S. cerevisiae deletion strains, growth OD

Measured: normalized growth

COc1ccc2oc3ccccc3c(=O)c2c1
inactive: locus YAL021C, strain ccr4, hits give low values 0.948 | locus YCR088W, strain abp1, hits give low values 0.956 | locus YDL005C, strain med2, hits give low values 0.978 | locus YDL035C, strain GPR1, hits give low values 0.861 | locus YDL040C, strain nat1, hits give low values 0.935 | locus YDR001C, strain nth1, hits give low values 0.944 | locus YDR069C, strain doa4, hits give low values 0.918 | locus YDR159W, strain sac3, hits give low values 0.901 | locus YDR297W, strain sur2, hits give low values 0.935 | locus YEL037C, strain rad23, hits give low values 0.925 | locus YER015W, strain faa2, hits give low values 0.931 | locus YER155C, strain BEM2, hits give low values 0.997 | locus YER167W, strain BCK2, hits give low values 0.918 | locus YFR010W, strain ubp6, hits give low values 0.904 | locus YGL227W, strain vid30, hits give low values 0.94 | locus YGR252W, strain gcn5, hits give low values 0.799 | locus YHR027C, strain rpn1, hits give low values 0.939 | locus YIL073C, strain SPO22, hits give low values 0.736 | locus YJL092W, strain hpr5, hits give low values 0.944 | locus YJL115W, strain asf1, hits give low values 0.948 | locus YJL129C, strain trk1, hits give low values 0.921 | locus YJL154C, strain vps35, hits give low values 0.947
active: locus YAL026C, strain drs2, hits give low values 0.884 | locus YAL030W, strain snc1, hits give low values 0.926 | locus YBL061C, strain skt5, hits give low values 0.896 | locus YBR009C, strain hhf1, hits give low values 0.712 | locus YBR021W, strain FUR4, hits give low values 1.22 [resistant] | locus YBR023C, strain chs3, hits give low values 0.874 | locus YBR171W, strain sec66, hits give low values 0.886 | locus YBR229C, strain ROT2, hits give low values 0.885 | locus YBR231C, strain swc5, hits give low values 0.76 | locus YBR279W, strain paf1, hits give low values 0.883 | locus YCL011C, strain gbp2, hits give low values 0.899 | locus YCL016C, strain dcc1, hits give low values 0.842 | locus YCL029C, strain bik1, hits give low values 0.884 | locus YCL061C, strain MRC1, hits give low values 0.9 | locus YCL069W, strain vba3, hits give low values 0.922 | locus YDL074C, strain BRE1, hits give low values 0.762 | locus YDL101C, strain DUN1, hits give low values 0.76 | locus YDL134C, strain PPH21, hits give low values 0.791 | locus YDL185W, strain tfp1, hits give low values 0.809 | locus YDL192W, strain arf1, hits give low values 0.814 | locus YDR101C, strain arx1, hits give low values 0.88 | locus YDR137W, strain rgp1, hits give low values 0.556 | locus YDR150W, strain NUM1, hits give low values 0.904 | locus YDR162C, strain NBP2, hits give low values 0.437 | locus YDR195W, strain ref2 1.28 [resistant] | locus YDR318W, strain mcm21, hits give low values 0.862 | locus YDR334W, strain swr1, hits give low values 0.852 | locus YDR335W, strain msn5, hits give low values 0.874 | locus YDR388W, hits give low values 0.901 | locus YDR392W, strain spt3, hits give low values 0.35 | locus YDR502C, strain sam2, hits give low values 0.848 | locus YEL003W, strain gim4, hits give low values 0.819 | locus YEL061C, strain CIN8 (second series), hits give low values 0.676 | locus YEL061C, strain CIN8, hits give low values 0.718 | locus YER016W, strain bim1, hits give low values 0.903 | locus YER110C, hits give low values 0.837 | locus YER111C, strain swi4, hits give low values 0.87 | locus YER155C, strain BEM2 (second series), hits give low values 0.249 | locus YGL078C, strain dbp3, hits give low values 0.9 | locus YGL086W, strain mad1, hits give low values 0.836 | locus YGL167C, strain pmr1, hits give low values 0.902 | locus YGL173C, strain kem1, hits give low values 0.882 | locus YGL240W, strain doc1, hits give low values 0.785 | locus YGL248W, strain PDE1, hits give low values 0.836 | locus YGL253W, strain hxk2, hits give low values 0.74 | locus YGR135W, strain pre9, hits give low values 0.811 | locus YHR013C, strain ard1, hits give low values 0.631 | locus YHR030C, strain SLT2, hits give low values 0.656 | locus YHR079C, strain IRE1 (second series), hits give low values 0.902 | locus YHR094C, strain hxt1, hits give low values 0.912 | locus YHR129C, strain ARP1, hits give low values 0.897 | locus YHR142W, strain chs7, hits give low values 0.688 | locus YHR200W, strain rpn10, hits give low values 0.862 | locus YIL066C, strain RNR3, hits give low values 0.761 | locus YIL125W, strain kgd1, hits give low values 0.9 | locus YIR030C, strain dcg1, hits give low values 0.91 | locus YJL095W, strain BCK1 (second series), hits give low values 0.65 | locus YJL095W, strain BCK1, hits give low values 0.428 | locus YJL134W, strain LCB3, hits give low values 0.913 | locus YJL164C, strain tpk1, hits give low values 0.844 | locus YJL166W, strain qcr8, hits give low values 0.756 | locus YJL168C, strain set2, hits give low values 0.903 | locus YJL187C, strain SWE1 (second series), hits give low values 0.828
